Hits are enriched below; roughly 3% of the tested compounds scored in any of these assays.
LGR2 inh = inhibitors of bursicon-induced LGR2 CRE-luciferase signal, primary screen, cell-based, HEK293, CRE-luciferase reporter, bursicon stimulation; bursicon-stimulated, 4 h; AID 720647, 2013; 380,000 compounds, 0.35% hits; inhibition, % at 9.99 µM;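 active means drop in luminescence signal, shown as inhibition above about 50% in the replicate tests, limit read from the data, passing the limit was not always enough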;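 further: agonist challenge used bursicon conditioned medium at about half maximal strength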
MITF TRPM1 HTS = activators of MITF-driven TRPM1 promoter reporter, primary screen, cell-based, SK-MEL-5, luciferase, single point; SK-MEL-5 TRPM1-promoter luciferase, 24 h; % of positive control, neutral wells = 0; activation, % at 12.5 µM; 300,000 compounds, 0.75% hits;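 active means mean activation of at least 80% with every replicate also reaching 80%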;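 further: 0% = neutral control wells and 100% = parthenolide positive control wells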
TWEAK-Fn14 inh = inhibitors of TWEAK-Fn14 signaling, primary screen, luciferase reporter cells, uHTS; TWEAK-stimulated Fn14 reporter cells, luciferase luminescence, 8 h; inhibition, % at 10 µM; 360,000 compounds, 2% hits; AID 1159606, 2016; in the data active means inhibition above about 50%
TROY NFkB inh = inhibitors of TROY-driven NF-kB signaling, primary screen, Q293 LMP1-TROYcd cells, NF-kB luciferase, uHTS | Q293 LMP1-TROYcd NF-kB luciferase reporter, 4 h | inhibition, % at 10 µM | 360,000 compounds, 0.98% hits | AID 1347056, 2019;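 active means compounds whose plate-normalised and pattern-corrected inhibition of the luciferase reporter signal at the single screening dose is 50% or more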
MITF TRPM1 inh = inhibitors of MITF-dependent TRPM1 promoter reporter, primary screen, cell-based, SK-MEL-5, single point, luciferase; SK-MEL-5 TRPM1 promoter luciferase, 24 h; inhibition, % at 12.5 µM; 330,000 compounds, 0.83% hits; AID 488899, 2010;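 active means mean inhibition across replicates of 60% or more, whatever share of single replicates reaches that level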
EBV LMP1 NFkB = EBV LMP1-driven NF-kappaB luciferase reporter inhibitors, primary screen, cell-based, luminescence, single point. LMP1-induced NF-kappaB luciferase reporter cells. inhibition, % at 12.5 µM. 350,000 compounds, 0.69% hits; in the data active means inhibition above about 41%;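 further: 0% = neutral control wells and 100% = reference inhibitor control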
Starred values were filed as active, the others as inactive; ? = inconclusive; / = not tested or not shown; ! = repeats disagree.

SMILES	LGR2 inh	MITF TRPM1 HTS	TWEAK-Fn14 inh	TROY NFkB inh	MITF TRPM1 inh	EBV LMP1 NFkB
O=C(CSc1nc2c(sc3ccccc32)c(=O)n1CCCN1CCCC1)NCC1CCCO1 (centres undefined)	/	/	-20	-20	-4	-1
COCC(=O)Nc1ccc2c(c1)C(=O)N(C)C[C@H](OC)[C@H](C)CN(C(=O)CC1CC1)[C@H](C)CO2	6	/	/	/	/	/
CCOC(=O)c1c(C)c(C(=O)Nc2ccc3c(c2)OCO3)c(C)n1C	0	45	-29	-30	-46	-9
O=C(Nc1nc(-c2ccc(F)c(F)c2)cs1)c1ccc(OCC2CCCO2)cc1 (centres undefined)	7	-27	34	32	27	33
COc1ccc(-c2nc(C)ncc2-c2ccccc2)c(O)c1	-3	-5	-2	-6	4	43*
CC(C)c1nc2sc3c(NCc4ccco4)ncnc3c2c2c1COC(C)(C)C2	/	1	52*	/	-1	0
CO[C@@H]1CN(C)C(=O)c2ccc(NC(=O)CC(F)(F)F)cc2OC[C@H](C)N(C(=O)C2CC2)C[C@@H]1C	-9	/	/	/	/	/
O=C(O)c1ccc(NC(=O)c2cccc(S(=O)(=O)Nc3ccc(C(=O)O)cc3)c2)cc1	-2	-8	11	9	9	16
Cc1ccc([C@@H]2CC=C(C(=O)O)[C@H](c3ccc(C(C)(C)C)cc3)N2S(=O)(=O)c2ccc(C)cc2)cc1	2	-3	52*	65*	4	4
Cc1ccc(C(=O)Nc2ccc(N3CCN(C)CC3)cc2)cc1	-33	54	-4	-20	-52	-22
Cc1cccc(C(=O)Nc2ccc(C(=O)/C=C/c3cccnc3)cc2)c1	-26	-26	0	-76	27	27
c1ccc(-c2ccc3sccc3n2)cc1	-39	116*	-10	-38	-113	-16
Cc1cc(C)nc(NC(=O)CN2C(=O)c3ccccc3S2(=O)=O)n1	6	-1	-9	16	1	-3
COc1ccc(/C=C2\SC(=O)N(CC(=O)Nc3ccc(F)cc3)C2=O)cc1O	-3	8	-30	-2	-11	3
COC(=O)C[C@H]1CC[C@H]2[C@@H](COc3ccc(NC(=O)Nc4ccc(Cl)cc4)cc3C(=O)N2C)O1	-6	/	/	/	/	/
O=C(/C=C/c1ccc2c(c1)OCO2)Nc1nc2ccc(F)cc2s1	-61	87*	-18	-20	-83	-16
CCOC(=O)N1CCC(=NNC(=O)COc2ccc(OC)cc2)CC1	2	1	96*	-8	-3	3
O=C(COC(=O)CC(c1ccccc1)c1ccccc1)NCc1ccc(Cl)cc1	/	2	62*	26	-1	2
C[C@@H]1CN([C@H](C)CO)C(=O)c2cccc(NC(=O)C3CCOCC3)c2O[C@@H]1CN(C)CC1CCCCC1	1	/	/	/	/	/
CCC(=O)N[C@@H]1CC[C@@H](CC(=O)NCC2CCCCC2)O[C@@H]1CO	10	/	/	/	/	/
CCCc1nc(NCc2ccco2)c(C#N)c2c1COC(C)(C)C2	/	4	74*	/	2	3
Clc1ccc(/C=C/c2nc3ccccc3[nH]2)cc1	/	/	81*	16	19	19
Cc1cccc(NS(=O)(=O)c2ccc3[nH]c(=O)cc(C(=O)OC(C)C(=O)Nc4ccc([N+](=O)[O-])cc4)c3c2)c1 (centres undefined)	-9	-3	-8	51*	5	-5
CN(C(=O)c1ccc(S(=O)(=O)c2cccc(Cl)c2)c([N+](=O)[O-])c1)C1CCCCC1	?	-49	92*	56*	53	6
COc1cccc(S(=O)(=O)N[C@H]2CC[C@@H](CC(=O)NCc3ccc(Cl)cc3)O[C@H]2CO)c1	3	/	/	/	/	/
SMILES	LGR2 inh	MITF TRPM1 HTS	TWEAK-Fn14 inh	TROY NFkB inh	MITF TRPM1 inh	EBV LMP1 NFkB
CCOc1ccc(N(C(C)C(=O)N2CCCCCC2)S(C)(=O)=O)cc1 (centres undefined)	6	-16	-5	4	17	71*
O=C(Nc1cc(F)ccc1F)N1CC(=O)N2[C@H](CO)[C@@H](c3ccc(C#CC4CCCC4)cc3)[C@H]2C1	-4	/	/	/	/	/
COc1cccc(NC(=S)N2CCC(NC(=O)C3CCCCC3)CC2)c1	2	-2	36	16	2	-3
CC(=NNC(=S)Nc1ccccc1)c1ccccn1	27	/	-68	-38	/	72*
Cc1onc(-c2ccccc2Cl)c1C(=O)N1CCC(C(N)=O)CC1	-5	14	0	-16	-13	-7
CN1C/C(=C/c2ccncc2)C(=O)/C(=C/c2ccncc2)C1	1	-10	8	9	8	4
Cc1cc(OCC(=O)N(C)C2CCCCC2)ccc1Cl	-11	39	39	66*	-40	-26
CCOc1cccc(/C=N/NC(=S)Nc2ccccc2[N+](=O)[O-])c1O	83*	-56	100*	90*	58	35
O=C(Nc1cc(Cl)cc(Cl)c1)N[C@H]1CC[C@@H](CCNS(=O)(=O)c2cccc(F)c2)O[C@@H]1CO	1	/	/	/	/	/
Cn1c(Sc2ccc(Br)cc2)c(C=O)c2ccccc21	44	-10	55*	/	11	10
O=C(Nc1ccccc1[N+](=O)[O-])c1cncc(Br)c1	11	7	104*	8	-5	5
COc1ccc(CCNC(=O)c2ccc3c(c2)OCCO3)cc1	/	51	-15	-45	-51	-17
COc1ccc2c3c(n(C)c2c1)[C@@H](CO)N(Cc1ccccc1)CC31CCN(S(=O)(=O)c2ccc(C)cc2)CC1	15	/	/	/	/	/
COc1ccc(C2Nc3ccccc3C(=O)N2c2ccc(C)cc2)cc1Cn1nc(C)c([N+](=O)[O-])c1C (centres undefined)	-27	90*	-25	-43	-93	-15
Cc1ccc(-c2nc(C(=O)NCC3CCCO3)cc3c2[nH]c2ccccc23)cc1 (centres undefined)	/	-18	53*	15	21	27
O=C(c1cccs1)N1CCCC1	/	-3	0	-5	3	-2
C[C@H](CO)N1C[C@H](C)[C@H](CN(C)C(=O)c2ccc3c(c2)OCO3)Oc2cc(-c3cncnc3)ccc2S1(=O)=O	-4	/	/	/	/	/

Source: PubChem
